# Screens as filed in PubChem BioAssay.
# Shown is part of a subset that was picked to be rich in hits.
# Tgondii IFNg: inhibitors of Toxoplasma gondii growth with IFN-gamma; Toxoplasma gondii growth in IFN-gamma-treated host cells; stronger effect = lower value; activity change, negative = inhibition, % (test concentration not listed); actives 3.8% (n = 69,000); in the data active = activity change below about -70%, passing the limit was not always enough;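 also: host cells are HeLa cells infected with Toxoplasma gondii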
# * = called active by the depositor; ! = not confirmed by another sample.
SMILES,Tgondii IFNg
CCOC(=O)c1[nH]ncc1-c1ccc(Cl)cc1Cl,-95*
O=S(=O)(NCCc1csc(-c2ccc(F)cc2)n1)c1ccc(Br)cc1,-24
CCc1ccc(NC(=O)c2c(O)c3cccnc3n(-c3ccc(F)cc3)c2=O)cc1,80
CN(C)C(=O)[C@H]1C[C@@H]2OCC[C@@H]2N(CCOc2ccc(Cl)cc2)C1,-7
Cc1nc(C)n(CC(=O)NCC(c2ccccc2Cl)c2c[nH]c3ccccc23)n1 (centres undefined),-17
Cc1cc(C)c2c(=O)n(Cc3nc(-c4ccc(Cl)cc4)oc3C)c(=O)n(-c3ccccc3)c2n1,0
CCOc1ccc(N(Cc2nc(-c3ccc(C)cc3)oc2C)S(=O)(=O)c2ccccc2)cc1,15
COc1cc(-c2nc3ccccc3n2C)cc(OC)c1OC,2
COc1ccc(C2(NCc3c(N4CCCC4)nc4ccccn4c3=O)CCCC2)cc1,60
Cc1ncc(C(=O)N2CCCC2)c(CC2CCN(C(=O)c3n[nH]c4c3CCCC4)CC2)n1,11
COc1ccc(CNC(=O)c2nc(Nc3ccc(F)cc3)c3ccccc3n2)c(OC)c1,40
O=C(N[C@@H](CO)[C@H](O)c1ccc([N+](=O)[O-])cc1)C(Cl)Cl,-8
O=C(Nc1ccc2c(c1)CS(=O)(=O)C2)c1cccs1,48
Cc1oc(-c2ccc(C(=O)NCc3cccc(F)c3)cc2)nc1CN1CCN(c2ccccc2)CC1,14
COc1ncccc1-c1nc2c(C)cccc2cc1CO,1
CC(=O)Nc1ccc(S(=O)(=O)N2CCC(Cc3cc(N)nc(C)n3)CC2)cc1,-3
O=S(=O)(Cc1noc(-c2cc(Cl)cc(Cl)c2)n1)c1ccc(Cl)cc1,-87*
CC(C)c1ccc(CNC(=O)CSc2cccc3cccnc23)cc1,11
COc1ccc(C(=O)Nc2ccc(N3CCCC3)cc2)cc1OC,-5
CCOc1ccc(-c2nc(CN3C(=O)C(O)(c4ccccc4)c4ccccc43)c(C)o2)cc1 (centres undefined),9
COc1cccc(CN2C[C@@H]3CCN(C(=O)NC4CCCC4)CC[C@H]3S2(=O)=O)c1,0
c1ccc2c(-c3c[nH]c4ccccc34)c3ccccc3nc2c1,-86*
COC(=O)c1cnc(SCC(=O)Nc2cccc(Cl)c2)n1C,34
Cc1ccc(CN2CCC(F)(F)C3(CCN(c4ncccn4)C3)C2)s1 (centres undefined),-7
COc1ccc(-c2nnc(-c3nc(NC4CCS(=O)(=O)C4)c4ccccc4n3)o2)cc1 (centres undefined),227
SMILES,Tgondii IFNg
Cc1ccc(Cn2c(CN3CCC(C(=O)N4CCCC4)CC3)cc3ccccc32)cc1,-3
COc1ccc(CN2C3(CCN(C(=O)C4(C)CC4)C3)c3ccccc3S2(=O)=O)cc1 (centres undefined),-3
CN(C)C(=O)c1ccc2onc(-c3csc(-c4cccnc4)n3)c2c1,-4
Cc1nc(N(C)C)nc2c1COCC21CCN(C(=O)c2cccnc2)C1 (centres undefined),-6
Cc1cc(C(F)(F)F)nc(CNC(=O)c2cccc3ccnn23)n1,7
O=C(Cn1ccnc1)Nc1ccc(N2CCOCC2)c(C(F)(F)F)c1,-21
COc1cc2c(cc1OC)C(c1sc3ccccc3c1Cl)=NCC2,-113*
CC(=O)OC(C)C1CCC2C3CC[C@H]4CC(=O)CCC4(C)C3CCC12C (some centres undefined),-97*
CC[C@H](CO)Nc1nc(Nc2cccc(-c3ccccn3)c2)c2ncn(C(C)C)c2n1,-79*
CCN(CC)CCNC(=O)c1ccc(N)cc1,13
O=C1NCCN(Cc2ccccc2C(F)(F)F)C1CC(=O)N1CCCO1 (centres undefined),3
COc1cccc(N2CC3(CCN(C(=O)Nc4cccc(C)c4)C3)CC2=O)c1 (centres undefined),8
Cc1ncc(NC(=O)c2ccc(CN3CCN(C)CC3)c(C(F)(F)F)c2)cc1Nc1nccc(-c2cccnc2)n1,-23
Cc1ccc(C(=O)N(C)Cc2ncccc2C)cc1NC(=O)C1CCC1,0
O=C1CN(C(=O)CSc2nc(C3CCCCC3)nc3ccccc23)c2ccccc2N1,-98*
CC(C)n1c(C(=O)Nc2cccc(F)c2)nc2c1CCN(Cc1ccccc1)C2,-30
COc1ccc(OC)c(N(CC(=O)NCc2ccco2)S(C)(=O)=O)c1,12
O[C@@H]1CN(Cc2cccc3[nH]ccc23)CC[C@H]1c1ccc(F)cc1,-4
CNC(=O)[C@@]12CCC3(CCN(C(=O)NC(C)C)CC3)[C@H]1CN(C)C2,9
OCCN1CCN(CCCN2c3ccccc3Sc3ccc(Cl)cc32)CC1,-100*!
CC(=O)O/N=C1/C(=O)N(Cc2cc(Cl)ccc2Cl)c2ccc(Cl)cc21,-79*
Cn1cc(S(=O)(=O)Nc2ccccc2N2CCOCC2)c(C(F)(F)F)n1,-24
Cc1nc(-c2ccccc2)nc2c1CCN(c1cnccn1)CC2,66
O=C(c1cn(-c2ccccc2)nn1)N1CCSCC1,255
Cc1cc(C(=O)N2C[C@H]3C[C@@H]4[C@@](C2)(CN(Cc2ccccc2)S4(=O)=O)O3)no1,-8
SMILES,Tgondii IFNg
CC(=O)NCc1csc(C2CCCN(C(=O)c3cc(F)ccc3F)C2)n1 (centres undefined),-23
CCOC(=O)c1cc(C)nc2c1c(=O)n(Cc1nc(-c3ccc(OC)cc3)oc1C)c(=O)n2C,-24
CC(=O)NCc1cccc(-c2ccc(O)cc2)c1,-4
Cc1ccc(NC(=O)C(CC(C)C)NS(=O)(=O)c2ccc3[nH]c(=O)ccc3c2)cc1 (centres undefined),46
CC(C)Oc1ccc(NC(=O)c2cc(-c3ccn[nH]3)n3ccccc23)cc1,26
c1ccc(CCN=c2sc3nc4ccccc4nc3n2CCc2ccccc2)cc1,50
COc1ccc2nc(C)cc(Nc3ccccc3O)c2c1,-63
Cc1nc2ncccn2c1C(=O)NCc1cnn(-c2cccc(F)c2)c1,-1
CCCNC(=O)c1ccc(-c2nc(CN3CCN(c4ccccc4)CC3)c(C)o2)cc1,60
COc1cccc(-c2nc(Cn3nnc(C(=O)Nc4cc(C)cc(C)c4)c3C)c(C)o2)c1OC,-105*
COCC(=O)N1C[C@@H]2COC[C@]2(Cc2nnc(C3CC3)o2)C1,-7
CCN1C(=O)N(Cc2cccc(OC)c2)C(=O)C12CCN(CC1CC=CCC1)CC2 (centres undefined),-12
Cc1ccc(C(=O)c2cc(O)c(O)c([N+](=O)[O-])c2)cc1,-80*!
CCc1cc(-c2cccc(NC(C)=O)c2)nc(N2CCOCC2)n1,-26
CCN(CC)CCOc1ccc(/C(=C(\Cl)c2ccccc2)c2ccccc2)cc1,-80*
CC1CCN(S(=O)(=O)c2ccc3c(c2)CCC(=O)N3CC(=O)Nc2cccc3c2CCCC3)CC1,-26
COCC1c2c(cnn2CC2CC2)CCN1C(=O)c1ccoc1C (centres undefined),3
Cc1ccc(-c2nc(Cn3nnc(C(=O)Nc4cccc(C)c4C)c3C)c(C)o2)cc1,19
O=C(c1ccc(Nc2nccc(-c3cc4ccccc4s3)n2)cc1)N1CCC(N2CCCC2)CC1,-71*
CC(C)NC(=O)Cn1c(=O)cc(-c2nc(C3CC3)no2)c2ccccc21,-31
COc1ccccc1CNC(=O)c1c(O)c2cccnc2n(-c2cccc(F)c2)c1=O,234
Cc1ccc(-c2nc(C(=O)NC(C)C)c3n2CCCCC3)cc1,-78*
CCCS(=O)(=O)Cc1nnc(-c2ccc(C(C)(C)C)cc2)o1,-17
